This passage reports binding signal results from PMC7862700, “An all-to-all approach to the identification of sequence-specific readers for epigenetic DNA modifications on cytosine”.

Assay in all cases: DAPPL (digital affinity profiling via proximity ligation, sequencing); 10 mM Tris-HCl pH 7.5, 50 mM NaCl, 1 mM DTT, 4% glycerol, room temperature, 30 min; GST-TFs on glutathione beads, 16-mer random dsDNA library, 0.1% formaldehyde crosslink after washing; high values mean tight binding
Holding throughout (conditions): protein: recombinant; tags: N-terminal GST; dsDNA, one strand shown

One assay addresses T1, ERF (Homo sapiens, UniProt P50548 1-548).
T1 sequence: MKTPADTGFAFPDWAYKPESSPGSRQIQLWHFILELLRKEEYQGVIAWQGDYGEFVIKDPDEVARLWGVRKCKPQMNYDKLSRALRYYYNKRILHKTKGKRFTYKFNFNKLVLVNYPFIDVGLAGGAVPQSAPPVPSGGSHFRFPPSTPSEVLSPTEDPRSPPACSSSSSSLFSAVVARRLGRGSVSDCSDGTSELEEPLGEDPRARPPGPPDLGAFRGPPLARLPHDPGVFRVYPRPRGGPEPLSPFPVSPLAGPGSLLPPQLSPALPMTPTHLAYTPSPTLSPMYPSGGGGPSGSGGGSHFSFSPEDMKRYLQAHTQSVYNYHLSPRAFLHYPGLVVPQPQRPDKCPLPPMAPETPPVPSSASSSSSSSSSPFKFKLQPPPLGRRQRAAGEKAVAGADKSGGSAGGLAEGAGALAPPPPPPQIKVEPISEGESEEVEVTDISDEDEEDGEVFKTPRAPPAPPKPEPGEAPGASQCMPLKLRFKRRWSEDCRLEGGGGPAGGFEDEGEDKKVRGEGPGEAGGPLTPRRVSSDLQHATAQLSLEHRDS
Put shortly: (§1)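 Binding signal is each hexamer's read frequency for a factor divided by its frequency in the tag-only sample. The factors were GST-fused human transcription factors from yeast, captured on glutathione beads, DNA-barcoded and pooled with that sample. Pools were incubated with 200 nmole of a random double-stranded 16-mer DNA library in Tris/NaCl/DTT/glycerol buffer at room temperature for 30 min, then washed, crosslinked with 0.1% formaldehyde, proximity-ligated with BsaI/T4 ligase (1 h, 37 °C), PCR-amplified and sequenced on an Illumina NextSeq500.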

In another assay the target is T2, ETV3L (Homo sapiens, UniProt Q6ZN32 1-361).
T2 sequence: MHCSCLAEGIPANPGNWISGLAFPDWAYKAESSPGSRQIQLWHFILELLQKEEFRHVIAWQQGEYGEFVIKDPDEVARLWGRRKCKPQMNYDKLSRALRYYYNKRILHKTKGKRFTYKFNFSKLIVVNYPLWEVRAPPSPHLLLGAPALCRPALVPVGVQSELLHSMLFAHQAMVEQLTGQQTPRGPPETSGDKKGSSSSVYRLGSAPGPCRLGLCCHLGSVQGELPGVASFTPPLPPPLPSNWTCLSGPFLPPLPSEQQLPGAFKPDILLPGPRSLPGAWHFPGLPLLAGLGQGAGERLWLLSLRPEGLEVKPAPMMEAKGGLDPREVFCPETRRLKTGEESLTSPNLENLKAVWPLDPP
Put shortly:
as §1

For a further assay, the target named is T3, ETS2 (Homo sapiens, UniProt P15036 1-469).
T3 sequence: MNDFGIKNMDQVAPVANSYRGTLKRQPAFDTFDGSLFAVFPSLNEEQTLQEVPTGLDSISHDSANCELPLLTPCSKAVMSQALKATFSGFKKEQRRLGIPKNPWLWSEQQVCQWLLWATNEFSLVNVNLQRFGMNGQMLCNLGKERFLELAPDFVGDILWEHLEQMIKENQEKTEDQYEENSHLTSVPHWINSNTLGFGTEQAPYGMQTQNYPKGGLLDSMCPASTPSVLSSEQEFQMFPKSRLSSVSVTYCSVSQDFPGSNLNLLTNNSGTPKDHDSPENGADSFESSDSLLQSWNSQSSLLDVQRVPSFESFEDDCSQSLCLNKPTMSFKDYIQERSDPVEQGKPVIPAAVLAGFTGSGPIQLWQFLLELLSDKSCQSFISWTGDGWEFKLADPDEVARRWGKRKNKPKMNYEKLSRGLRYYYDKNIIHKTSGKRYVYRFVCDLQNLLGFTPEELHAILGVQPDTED
The method, boiled down:
as §1

The target of the next assay is T4, SPDEF (Homo sapiens, UniProt O95238 1-335).
T4 sequence: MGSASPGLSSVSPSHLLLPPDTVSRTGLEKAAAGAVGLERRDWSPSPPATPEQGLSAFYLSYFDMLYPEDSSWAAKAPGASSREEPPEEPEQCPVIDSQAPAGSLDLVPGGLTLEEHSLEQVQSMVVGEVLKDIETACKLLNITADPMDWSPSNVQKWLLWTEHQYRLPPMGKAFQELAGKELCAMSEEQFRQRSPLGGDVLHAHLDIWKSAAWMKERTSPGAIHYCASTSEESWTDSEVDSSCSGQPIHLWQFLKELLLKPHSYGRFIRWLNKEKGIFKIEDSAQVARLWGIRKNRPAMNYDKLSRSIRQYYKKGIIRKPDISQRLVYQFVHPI
Put shortly: as §1

In the next assay the target is T5, ETV7 (Homo sapiens, UniProt Q9Y603 1-341).
T5 sequence: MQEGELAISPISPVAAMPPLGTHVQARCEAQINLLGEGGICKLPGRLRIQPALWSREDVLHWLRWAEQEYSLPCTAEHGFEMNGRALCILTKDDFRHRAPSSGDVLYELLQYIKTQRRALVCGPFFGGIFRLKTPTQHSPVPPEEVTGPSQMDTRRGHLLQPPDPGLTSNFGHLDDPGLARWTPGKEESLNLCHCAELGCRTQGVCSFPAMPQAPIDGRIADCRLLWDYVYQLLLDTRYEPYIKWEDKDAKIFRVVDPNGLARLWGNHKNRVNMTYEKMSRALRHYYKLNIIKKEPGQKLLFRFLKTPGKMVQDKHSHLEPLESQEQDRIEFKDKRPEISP
Put shortly:
as §1

The next assay concerns the target T6, ELF5 (Homo sapiens, UniProt Q9UKW6-2 1-255).
T6 sequence: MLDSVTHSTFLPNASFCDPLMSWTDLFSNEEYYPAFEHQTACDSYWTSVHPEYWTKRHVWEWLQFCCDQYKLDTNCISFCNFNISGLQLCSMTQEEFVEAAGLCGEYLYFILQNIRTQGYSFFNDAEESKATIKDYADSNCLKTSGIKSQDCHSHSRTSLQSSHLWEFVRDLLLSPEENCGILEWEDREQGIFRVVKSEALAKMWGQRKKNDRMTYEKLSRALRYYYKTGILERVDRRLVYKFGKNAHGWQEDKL
The method, boiled down: as §1

In another assay the target is T7, ETV3 (Homo sapiens, UniProt P41162-2 1-143).
T7 sequence: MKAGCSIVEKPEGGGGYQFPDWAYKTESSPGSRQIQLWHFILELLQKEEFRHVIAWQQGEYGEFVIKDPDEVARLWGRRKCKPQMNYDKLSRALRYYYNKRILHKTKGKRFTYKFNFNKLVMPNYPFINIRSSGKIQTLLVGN
The method, boiled down:
as §1

In a further assay the target is ETV6 (Homo sapiens, UniProt P41212 1-452). The method, boiled down:
as §1

ETV6, sequence (P41212 whole entry): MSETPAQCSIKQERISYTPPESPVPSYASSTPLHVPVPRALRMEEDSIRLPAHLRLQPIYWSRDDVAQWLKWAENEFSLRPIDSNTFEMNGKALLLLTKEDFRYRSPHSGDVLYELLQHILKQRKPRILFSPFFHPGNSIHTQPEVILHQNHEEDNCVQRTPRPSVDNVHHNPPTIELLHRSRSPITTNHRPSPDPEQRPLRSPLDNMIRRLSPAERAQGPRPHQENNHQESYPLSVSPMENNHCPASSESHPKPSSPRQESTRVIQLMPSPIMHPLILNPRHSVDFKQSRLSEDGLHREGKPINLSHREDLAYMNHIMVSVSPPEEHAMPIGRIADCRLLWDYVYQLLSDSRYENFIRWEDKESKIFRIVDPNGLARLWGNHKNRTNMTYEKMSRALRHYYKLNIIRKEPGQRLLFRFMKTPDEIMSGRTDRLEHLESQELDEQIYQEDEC

As for TGACCA, the binding signal with ERF was 1.31 fold enrichment (6-mer frequency, TF over GST control); in the assay with ETV3L, 1.32 fold enrichment (6-mer frequency, TF over GST control); with ETS2, 1.23 fold enrichment (6-mer frequency, TF over GST control); in the assay with SPDEF, 1.24 fold enrichment (6-mer frequency, TF over GST control); with ETV7 it was 1.15 fold enrichment (6-mer frequency, TF over GST control); in the assay with ELF5 it was 1.16 fold enrichment (6-mer frequency, TF over GST control). In addition, the binding signal with ETV3 was 1.23 fold enrichment (6-mer frequency, TF over GST control); with ETV6, 1.27 fold enrichment (6-mer frequency, TF over GST control).

Consider TGTATT, for which the binding signal with ERF was 1.36 fold enrichment (6-mer frequency, TF over GST control); with ETV3L, 1.4 fold enrichment (6-mer frequency, TF over GST control); in the assay with ETS2, 1.4 fold enrichment (6-mer frequency, TF over GST control); with SPDEF, 1.42 fold enrichment (6-mer frequency, TF over GST control); with ETV7, 1.4 fold enrichment (6-mer frequency, TF over GST control); with ELF5, 1.26 fold enrichment (6-mer frequency, TF over GST control). The binding signal was 1.41 fold enrichment (6-mer frequency, TF over GST control) with ETV3 and 1.41 fold enrichment (6-mer frequency, TF over GST control) with ETV6.

On to TGCATG, for which the binding signal in the assay with ERF was 1.06 fold enrichment (6-mer frequency, TF over GST control); with ETV3L, 1.27 fold enrichment (6-mer frequency, TF over GST control); with ETS2, 1.06 fold enrichment (6-mer frequency, TF over GST control); in the assay with SPDEF it was 1.06 fold enrichment (6-mer frequency, TF over GST control); in the assay with ETV7 it was 1.06 fold enrichment (6-mer frequency, TF over GST control); in the assay with ELF5, 1.01 fold enrichment (6-mer frequency, TF over GST control). Also, the binding signal was 1.1 fold enrichment (6-mer frequency, TF over GST control) with ETV3 and 1.08 fold enrichment (6-mer frequency, TF over GST control) in the assay with ETV6.

As to CACGAC, the binding signal was 1.22 fold enrichment (6-mer frequency, TF over GST control) with ERF; 1.26 fold enrichment (6-mer frequency, TF over GST control) with ETV3L; 1.24 fold enrichment (6-mer frequency, TF over GST control) in the assay with ETS2; 1.19 fold enrichment (6-mer frequency, TF over GST control) with SPDEF; 1.34 fold enrichment (6-mer frequency, TF over GST control) with ETV7; 1.24 fold enrichment (6-mer frequency, TF over GST control) with ELF5. The binding signal is 1.15 fold enrichment (6-mer frequency, TF over GST control) in the assay with ETV3 and 1.24 fold enrichment (6-mer frequency, TF over GST control) with ETV6.

For ACGTAA, the binding signal with ERF is 1.12 fold enrichment (6-mer frequency, TF over GST control); with ETV3L it was 1.09 fold enrichment (6-mer frequency, TF over GST control); with ETS2 it was 1.08 fold enrichment (6-mer frequency, TF over GST control); with SPDEF it was 1.11 fold enrichment (6-mer frequency, TF over GST control); in the assay with ETV7, 1.08 fold enrichment (6-mer frequency, TF over GST control); with ELF5, 1.09 fold enrichment (6-mer frequency, TF over GST control). The binding signal with ETV3 was 1.17 fold enrichment (6-mer frequency, TF over GST control); with ETV6 it was 1.07 fold enrichment (6-mer frequency, TF over GST control).

With ACTACA, the binding signal in the assay with ERF is 1.13 fold enrichment (6-mer frequency, TF over GST control); in the assay with ETV3L it was 1.22 fold enrichment (6-mer frequency, TF over GST control); in the assay with ETS2, 1.15 fold enrichment (6-mer frequency, TF over GST control); with SPDEF, 1.28 fold enrichment (6-mer frequency, TF over GST control); with ETV7, 1.11 fold enrichment (6-mer frequency, TF over GST control); in the assay with ELF5, 1.24 fold enrichment (6-mer frequency, TF over GST control). For the same sequence, the binding signal is 1.19 fold enrichment (6-mer frequency, TF over GST control) with ETV3 and 1.19 fold enrichment (6-mer frequency, TF over GST control) with ETV6.

As to CCAAAT, the binding signal is 1.11 fold enrichment (6-mer frequency, TF over GST control) with ERF; 1.02 fold enrichment (6-mer frequency, TF over GST control) in the assay with ETV3L; 1.08 fold enrichment (6-mer frequency, TF over GST control) in the assay with ETS2; 1.05 fold enrichment (6-mer frequency, TF over GST control) with SPDEF; 1.06 fold enrichment (6-mer frequency, TF over GST control) with ETV7; 1.01 fold enrichment (6-mer frequency, TF over GST control) with ELF5. Moreover, the binding signal in the assay with ETV3 was 1.03 fold enrichment (6-mer frequency, TF over GST control); in the assay with ETV6, 1.06 fold enrichment (6-mer frequency, TF over GST control).

Consider CCGGGT, for which the binding signal in the assay with ERF is 1.1 fold enrichment (6-mer frequency, TF over GST control); with ETV3L, 1.04 fold enrichment (6-mer frequency, TF over GST control); with ETS2, 1.24 fold enrichment (6-mer frequency, TF over GST control); in the assay with SPDEF it was 1.79 fold enrichment (6-mer frequency, TF over GST control); with ETV7 it was 1.13 fold enrichment (6-mer frequency, TF over GST control); with ELF5, 1.55 fold enrichment (6-mer frequency, TF over GST control). For the same sequence, the binding signal was 1.21 fold enrichment (6-mer frequency, TF over GST control) with ETV3 and 1.21 fold enrichment (6-mer frequency, TF over GST control) with ETV6.

In the case of CTTGTT, the binding signal with ERF was 1.17 fold enrichment (6-mer frequency, TF over GST control); with ETV3L, 1.17 fold enrichment (6-mer frequency, TF over GST control); with ETS2 it was 1.15 fold enrichment (6-mer frequency, TF over GST control); with SPDEF, 1.05 fold enrichment (6-mer frequency, TF over GST control); with ETV7 it was 1.27 fold enrichment (6-mer frequency, TF over GST control); in the assay with ELF5 it was 1.27 fold enrichment (6-mer frequency, TF over GST control). Moreover, the binding signal was 1.2 fold enrichment (6-mer frequency, TF over GST control) with ETV3 and 1.12 fold enrichment (6-mer frequency, TF over GST control) with ETV6.
